Common to all, as to experiment: protein binding microarray; high values mean tight binding
What all share (conditions): dsDNA, one strand shown

The target of assay [1] is RELARELA (p65 homodimer) (Homo sapiens, UniProt Q04206 1-307).
For assay [2], the target named is p50p50 homodimer (Homo sapiens, UniProt P19838 7-356).
Assay [3] addresses T1, p52p52 homodimer (Homo sapiens, UniProt Q00653 4-332).
T1 sequence: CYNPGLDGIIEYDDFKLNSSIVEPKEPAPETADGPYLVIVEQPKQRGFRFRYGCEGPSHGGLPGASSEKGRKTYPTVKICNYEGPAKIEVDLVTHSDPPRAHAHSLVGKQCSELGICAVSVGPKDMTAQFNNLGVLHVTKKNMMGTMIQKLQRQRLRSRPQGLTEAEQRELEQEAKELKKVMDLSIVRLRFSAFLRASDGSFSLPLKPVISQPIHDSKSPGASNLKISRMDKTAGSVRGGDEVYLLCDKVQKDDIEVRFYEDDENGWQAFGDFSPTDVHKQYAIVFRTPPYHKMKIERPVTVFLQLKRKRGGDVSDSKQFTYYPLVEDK

Assay [4] has as its target RELA (p65) subunit of heterodimer;p50 subunit (Homo sapiens;Homo sapiens, UniProt Q04206;P19838 1-307;7-356).
Assay [5] addresses RELA (p65) subunit of heterodimer;p52 subunit (Homo sapiens;Homo sapiens, UniProt Q04206;Q00653 1-307;4-332).
Assay [6] has as its target RELB subunit;p50 subunit (Homo sapiens;Homo sapiens, UniProt Q01201;P19838 120-401;7-356).
The target of assay [7] is T2, RELB subunit;p52 subunit (Homo sapiens;Homo sapiens, UniProt Q01201;Q00653 120-401;4-332).
T2 sequence 1: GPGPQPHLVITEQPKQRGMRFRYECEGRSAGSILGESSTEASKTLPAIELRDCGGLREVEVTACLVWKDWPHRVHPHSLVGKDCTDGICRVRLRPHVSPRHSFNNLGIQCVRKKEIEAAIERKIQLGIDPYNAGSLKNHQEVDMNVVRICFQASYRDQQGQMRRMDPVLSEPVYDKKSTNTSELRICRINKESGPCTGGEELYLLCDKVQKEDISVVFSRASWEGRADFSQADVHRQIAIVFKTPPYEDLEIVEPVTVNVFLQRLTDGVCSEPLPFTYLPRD
T2 sequence 2: T1 sequence

In assay [8] the target is C-Rel subunit;p50 subunit (Homo sapiens;Homo sapiens, UniProt Q04864;P19838 1-285;7-356).
Assay [9] addresses T3, C-Rel subunit;p52 subunit (Homo sapiens;Homo sapiens, UniProt Q04864;Q00653 1-285;4-332).
T3 sequence 1: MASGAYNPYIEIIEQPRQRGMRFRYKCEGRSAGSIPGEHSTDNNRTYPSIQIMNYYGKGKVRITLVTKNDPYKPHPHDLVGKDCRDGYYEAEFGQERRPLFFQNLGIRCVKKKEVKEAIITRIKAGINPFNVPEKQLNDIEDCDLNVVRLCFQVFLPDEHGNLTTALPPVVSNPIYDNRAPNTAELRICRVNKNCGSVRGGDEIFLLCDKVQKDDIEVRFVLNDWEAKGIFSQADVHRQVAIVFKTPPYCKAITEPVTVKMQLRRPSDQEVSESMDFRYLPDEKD
T3 sequence 2: T1 sequence

Chain of RELA (p65) subunit of heterodimer;p50 subunit (Q04206 1-307, chain 1 of 2): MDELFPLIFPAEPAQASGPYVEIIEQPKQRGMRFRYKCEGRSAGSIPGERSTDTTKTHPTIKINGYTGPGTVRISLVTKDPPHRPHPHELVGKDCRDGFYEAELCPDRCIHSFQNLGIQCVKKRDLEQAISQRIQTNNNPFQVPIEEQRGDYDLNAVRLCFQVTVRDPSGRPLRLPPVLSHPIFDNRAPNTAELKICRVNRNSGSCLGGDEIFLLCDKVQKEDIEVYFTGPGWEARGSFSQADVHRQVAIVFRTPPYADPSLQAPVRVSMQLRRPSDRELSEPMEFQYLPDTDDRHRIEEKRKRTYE
Chain of RELA (p65) subunit of heterodimer;p50 subunit (P19838 7-356, chain 2 of 2): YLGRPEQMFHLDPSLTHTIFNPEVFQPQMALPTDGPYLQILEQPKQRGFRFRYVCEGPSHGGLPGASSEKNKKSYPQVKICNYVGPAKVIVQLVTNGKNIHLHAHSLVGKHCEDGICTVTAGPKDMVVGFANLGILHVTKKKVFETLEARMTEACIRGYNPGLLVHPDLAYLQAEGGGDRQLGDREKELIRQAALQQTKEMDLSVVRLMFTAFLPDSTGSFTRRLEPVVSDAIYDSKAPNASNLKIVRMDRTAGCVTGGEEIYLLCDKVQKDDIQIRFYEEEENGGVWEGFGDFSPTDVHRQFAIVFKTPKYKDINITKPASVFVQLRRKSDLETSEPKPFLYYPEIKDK
Chain of RELARELA (p65 homodimer) (Q04206 1-307): as the sequence (Q04206 1-307, chain 1 of 2) above
Chain of p50p50 homodimer (P19838 7-356): as the sequence (P19838 7-356, chain 2 of 2) above

As for GAATTCACCCC, the binding signal in assay [1] is 0.545 z-score; in assay [2], 0.437 z-score; in assay [3], 0.192 z-score; in [4], 0.892 z-score; in assay [5] it was 0.806 z-score; in assay [6] it was 0.49 z-score. Moreover, the binding signal in assay [7] came to 0.753 z-score; in assay [8] it was 0.643 z-score; in assay [9], 0.698 z-score.
With AGGAGGATCCT, the binding signal was -0.49 z-score in assay [1]; -1.69 z-score in [2]; -0.694 z-score in assay [3]; -0.999 z-score in assay [4]; -1.04 z-score in [5]; -0.926 z-score in assay [6]. In addition, the values for the binding signal in assay [7], in [8] and in assay [9] were -0.821 z-score, -1.4 z-score and -0.915 z-score, respectively.
CGGAATTTCCT: the binding signal is 3.7 z-score in assay [1]; -0.012 z-score in [2]; -0.109 z-score in [3]; 1.2 z-score in assay [4]; 0.553 z-score in [5]; -0.413 z-score in [6]. In addition, the values for the binding signal in assay [7], in [8] and in assay [9] were -0.0415 z-score, 0.843 z-score and 0.719 z-score, respectively.
For GGAAGAACCCC, the binding signal in assay [1] was 0.624 z-score; in assay [2] it was 0.621 z-score; in [3], 0.666 z-score; in assay [4], 1.02 z-score; in assay [5], 1.03 z-score; in [6], 0.343 z-score. The binding signal turned out to be 0.678 z-score in assay [7], 0.685 z-score in assay [8] and 0.755 z-score in assay [9].
As to AGGTTACCCCT, the binding signal in assay [1] is -0.124 z-score; in [2] it was 0.813 z-score; in assay [3], 0.514 z-score; in assay [4], 0.468 z-score; in [5] it was 0.804 z-score; in assay [6], 0.84 z-score. In addition, the binding signal in assay [7] stood at 1.36 z-score; in [8], 0.567 z-score; in [9], 0.609 z-score.
For GGGAAGACCCT, the binding signal worked out at 0.871 z-score in assay [1]; 0.365 z-score in [2]; 1.66 z-score in assay [3]; 1 z-score in [4]; 1.17 z-score in assay [5]; 0.374 z-score in assay [6]. The results for the binding signal in assay [7], in [8] and in [9] were 1.01 z-score, 0.481 z-score and 1.03 z-score, respectively.
As for GGAAGTATCCT, the binding signal in assay [1] is -0.066 z-score; in [2], -1.38 z-score; in assay [3], -0.457 z-score; in assay [4], -0.799 z-score; in [5] it was -0.877 z-score; in assay [6] it was -1.12 z-score. For the same sequence, the results for the binding signal in assay [7], in assay [8] and in assay [9] were -0.866 z-score, -1.09 z-score and -0.681 z-score, respectively.
On to AAGGGACCCCC, for which the binding signal in assay [1] is -0.529 z-score; in assay [2], 0.964 z-score; in [3], 0.927 z-score; in assay [4], 0.806 z-score; in [5] it was 0.93 z-score; in assay [6] it was 0.75 z-score. Also, the binding signal is 0.929 z-score in [7], 0.681 z-score in assay [8] and 0.75 z-score in [9].
Turning to GAAGGCATCCT, the binding signal is -0.848 z-score in [1]; -1.34 z-score in [2]; -0.851 z-score in assay [3]; -1.13 z-score in [4]; -1.21 z-score in assay [5]; -1.29 z-score in assay [6]. In addition, the binding signal in [7] is -1.12 z-score; in [8], -1.72 z-score; in [9], -1.14 z-score.
Turning to CAAGATTCCCT, the binding signal in [1] is 0.527 z-score; in assay [2] it was 1.13 z-score; in [3], 0.975 z-score; in assay [4], 0.96 z-score; in assay [5], 0.948 z-score; in assay [6], 1.02 z-score. The binding signal was 1.01 z-score in assay [7], 1.06 z-score in assay [8] and 0.715 z-score in assay [9].
On to AAAATCTTCCC, for which the binding signal in assay [1] is 1.32 z-score; in [2], 0.807 z-score; in assay [3], 0.256 z-score; in assay [4], 0.764 z-score; in assay [5], 0.419 z-score; in assay [6], 0.54 z-score. For the same sequence, the results for the binding signal in assay [7], in [8] and in assay [9] were 0.162 z-score, 1.06 z-score and 0.488 z-score, respectively.
AAATGTGCCCC: the binding signal is 0.655 z-score in [1]; -0.0191 z-score in assay [2]; 0.195 z-score in [3]; 0.499 z-score in [4]; 0.0761 z-score in assay [5]; 0.0211 z-score in assay [6]. Further, the binding signal amounted to 0.23 z-score in assay [7], 0.81 z-score in [8] and 0.211 z-score in assay [9].
For CAGATCCCCCT, the binding signal in [1] was -0.0668 z-score; in assay [2], 1.6 z-score; in assay [3], 1.41 z-score; in assay [4] it was 2.39 z-score; in assay [5], 1.76 z-score; in assay [6], 2.45 z-score. Further, the values for the binding signal in assay [7], in assay [8] and in assay [9] were 2.37 z-score, 1.85 z-score and 1.37 z-score, respectively.
Regarding GAGTAATTCCT, the binding signal is 0.42 z-score in [1]; -1 z-score in [2]; -0.525 z-score in assay [3]; -0.42 z-score in [4]; -0.441 z-score in [5]; -0.739 z-score in assay [6]. The binding signal is -0.87 z-score in [7], -0.18 z-score in assay [8] and -0.195 z-score in assay [9].
In the case of GGAGTTTTCCT, the binding signal in assay [1] was 1.88 z-score; in [2], -0.38 z-score; in assay [3], -0.329 z-score; in [4], 0.312 z-score; in assay [5], -0.0971 z-score; in assay [6] it was -0.676 z-score. The binding signal in [7] is -0.581 z-score; in assay [8], 0.446 z-score; in [9], 0.304 z-score.

The record behind these values is article PMC3218832.
